# Where “and” joins values, the source holds several entries; their conditions need not be identical. Identical values can stand only once. Counter-ions that a name gives are not always drawn. The whole screen tested about 5,800 compounds, of which about 620 (11%) showed activity.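 Rule for the calls: active = score above a cut-off or among the top three wells of a plate; in these data no inactive exceeds 0.85.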 What follows is part of a selection rich in actives, with near analogues and random picks from the rest.
# Test system: primary human hepatic stellate cells (donor 1)
# Test: scaled lipid accumulation score (0 = DMSO-like, 1 = nortriptyline-like); higher = stronger HSC inactivation (lipid re-accumulation), active = hit call of the paper
# Details: 48 h
# [1] = library stock concentration: 400 uM
# [2] = library stock concentration: 2 mM
# [3] = library stock concentration: 10 mM
# [4] = library stock concentration: 3.33 mM
# [5] = library stock concentration: 1 mM
# [6] = library stock concentration: 2.6 mM
# [7] = library stock concentration: 80 uM
smiles,measurement,setting,value
OCCC#Cc1nc(-c2ccc(F)cc2)c(-c2ccncc2)n1CCCc1ccccc1,scaled lipid accumulation score,[1],≤ -0.005 (inactive)
same,scaled lipid accumulation score,[2],≤ -0.005 (inactive)
same,scaled lipid accumulation score,[3],0.668 (inactive)
Nc1ncnc2c1ncn2C1CCCO1 (stereo not given),scaled lipid accumulation score,[3],≤ 0 (inactive) and ≤ -0.006 (inactive)
same,scaled lipid accumulation score,library stock concentration: 24.4 mM,≤ -0.005 (inactive)
Cl.O=C(CCCCCN1CCN(c2ccccc2-c2ccccc2)CC1)NC1CCCc2ccccc21 (stereo not given) [LP 12 hydrochloride hydrate],scaled lipid accumulation score,[3],0.898 (active)
COc1ccccc1N1CCN(CCCCN2C(=O)c3ccccc3C2=O)CC1 [NAN-190 hydrobromide],scaled lipid accumulation score,[3],0.324 (inactive) and 0.002 (inactive)
CC(=O)c1ccc2c(c1)N(CCCN1CCN(CCO)CC1)c1ccccc1S2,scaled lipid accumulation score,[3],0.638 (inactive)
CC(=O)c1ccc2c(c1)N(CCCN1CCC(CCO)CC1)c1ccccc1S2 [Piperacetazine],scaled lipid accumulation score,,0.427 (inactive)
CSc1ccccc1N1CCN(CCCCCC(=O)NC2CCCc3ccccc32)CC1.Cl (stereo not given),scaled lipid accumulation score,[3],1.06 (active)
O=C(O)C=C1CCCc2ccccc2C1O (stereo not given),scaled lipid accumulation score,[3],0.122 (inactive) and 0.034 (inactive)
CC(=O)Nc1cccc2c1c(Sc1ccc(Cl)cc1)c(C)n2CC(=O)O,scaled lipid accumulation score,[4],≤ -0.009 (inactive)
same,scaled lipid accumulation score,[3],0.195 (inactive)
CC[n+]1c(/C=C/N(C)c2ccccc2)n(-c2ccccc2)c2ccc(-c3nc4ccccc4s3)cc21 [Akt Inhibitor IV],scaled lipid accumulation score,[4],≤ 0 (inactive)
CCCCCCCCCCCCCCCCCCCC(=O)NCCO [Arachidoyl Ethanolamide],scaled lipid accumulation score,[5],≤ 0 (inactive)
COc1cc(/C=C/C(=O)N2CCCCCCC2)cc(OC)c1OC,scaled lipid accumulation score,[3],≤ 0 (inactive)
C[C@H]1O[C@@H](O[C@H]2[C@@H](O)C[C@H](O[C@H]3[C@@H](O)C[C@H](O[C@H]4CC[C@]5(C)C6CC[C@]7(C)[C@@H](C8=CC(=O)OC8)CC[C@]7(O)C6CC[C@@H]5C4)O[C@@H]3C)O[C@@H]2C)C[C@H](O)[C@@H]1O (stereo not given in full) [Digitoxin],scaled lipid accumulation score,[6],1.2 (active)
C[C@H]1O[C@@H](O[C@H]2[C@@H](O)C[C@H](O[C@H]3[C@@H](O)C[C@H](O[C@H]4CC[C@@]5(C)[C@H](CC[C@@H]6[C@@H]5C[C@@H](O)[C@]5(C)[C@@H](C7=CC(=O)OC7)CC[C@]65O)C4)O[C@@H]3C)O[C@@H]2C)C[C@H](O)[C@@H]1O [Digoxin],scaled lipid accumulation score,,1.03 (active)
same,scaled lipid accumulation score,[4],1.11 (active)
same,scaled lipid accumulation score,[3],0.888 (active) and 0.816 (inactive)
C[C@H]1O[C@@H](O[C@H]2[C@@H](O)C[C@H](O[C@H]3[C@@H](O)C[C@H](O[C@H]4CC[C@]5(C)C6C[C@@H](O)[C@]7(C)[C@@H](C8=CC(=O)OC8)CC[C@]7(O)C6CC[C@@H]5C4)O[C@@H]3C)O[C@@H]2C)C[C@H](O)[C@@H]1O (stereo not given in full) [Digoxin],scaled lipid accumulation score,[6],0.937 (active)
C[C@H]1O[C@@H](O[C@H]2[C@@H](O)C[C@H](O[C@H]3[C@@H](O)C[C@H](O[C@H]4CC[C@@]5(C)[C@H](CC[C@@H]6[C@@H]5CC[C@]5(C)[C@@H](C7=CC(=O)OC7)CC[C@]65O)C4)O[C@@H]3C)O[C@@H]2C)C[C@H](O)[C@@H]1O [Digitoxin],scaled lipid accumulation score,[3],0.545 (inactive)
C[C@H]1O[C@@H](O[C@H]2[C@@H](O)C[C@H](O[C@H]3[C@@H](O)C[C@H](O[C@H]4CC[C@@]5(C)[C@H](CC[C@@H]6[C@@H]5C[C@@H](O)[C@]5(C)[C@@H](C7=CC(=O)OC7)CC[C@]65O)C4)O[C@@H]3C)O[C@@H]2C)C[C@H](O)[C@@H]1O,scaled lipid accumulation score,[3],0.599 (inactive)
N[C@@H](Cc1ccc(F)cc1)C(=O)O [p-Fluoro-L-phenylalanine],scaled lipid accumulation score,[3],≤ -0.07 (inactive)
Nc1nc(-c2ccc(Cl)c(Cl)c2)c(-c2ccncc2)s1 [CGH 2466 dihydrochloride],scaled lipid accumulation score,[3],0.001 (inactive)
O=[N+]([O-])c1cc2nc(O)c(O)nc2cc1[N+](=O)[O-],scaled lipid accumulation score,[3],≤ -0.07 (inactive) and ≤ 0 (inactive)
CC(C)[C@H](NC(=O)[C@H](CC(=O)O)NC(=O)[C@H](CCCCN)NC(=O)[C@@H](N)CCCN=C(N)N)C(=O)N[C@@H](Cc1ccc(O)cc1)C(=O)O,scaled lipid accumulation score,[3],≤ 0 (inactive)
CCOC(=O)[C@]12CC1/C(=N\O)c1ccccc1O2 (stereo not given in full),scaled lipid accumulation score,[3],≤ 0 (inactive) and 0.015 (inactive)
CS(=O)(=O)O.Cc1ccc2c(c1)c1c3n2CCNC3CCC1 (stereo not given) [Pirlindole mesylate],scaled lipid accumulation score,[3],0.93 (active)
c1cc2c(cc1C1CCCCC1)c1c3n2CCNC3CCC1 (stereo not given) [Tetrindole mesylate],scaled lipid accumulation score,[3],≤ 0 (inactive)
Cc1ccc2c(c1)c1c3n2CCNC3CCC1 (stereo not given) [Pirlindole mesylate],scaled lipid accumulation score,,0.472 (inactive)
Cc1cncc2cccc(S(=O)(=O)N3CCCN(C(=O)CN)C[C@@H]3C)c12 [Rho Kinase Inhibitor IV],scaled lipid accumulation score,[4],≤ 0 (inactive)
C=CCN(C)CCCCCCOc1ccc(C(=O)c2ccc(Br)cc2)c(F)c1,scaled lipid accumulation score,[5],0.116 (inactive)
CCCCC/C=C\C/C=C\CCCCCCCC(=O)OCC(COC(=O)CCCCCCCCCCCCCCC)OC(=O)CCCCCCC/C=C\CCCCCCCC (racemic) [1-Palmitoyl-2-oleoyl-3-linoleoyl-rac-glycerol],scaled lipid accumulation score,[5],0.03 (inactive)
OC1C[C@@H]2[C@@H](CC[C@@H](O)CCc3ccccc3)[C@H](O)C[C@@H]2O1 (stereo not given in full) [Latanoprost Lactol],scaled lipid accumulation score,[5],0.027 (inactive)
"COc1cc2ncnc(Nc3cccc(O)c3)c2cc1OC [WHI-P180, Hydrochloride]",scaled lipid accumulation score,[4],≤ 0 (inactive)
COc1cc2ncnc(Nc3cccc(Cl)c3)c2cc1OC [Tyrphostin AG 1478],scaled lipid accumulation score,[3],0.882 (active)
COc1cc2ncnc(Nc3ccc(Cl)cc3Cl)c2cc1OC [Ste11 MAPKKK Activation Inhibitor],scaled lipid accumulation score,[4],≤ 0 (inactive)
COc1cc2ncnc(Nc3cccc(Cl)c3)c2cc1OC,scaled lipid accumulation score,[7],≤ -0.016 (inactive)
same,scaled lipid accumulation score,[1],≤ -0.016 (inactive)
same,scaled lipid accumulation score,[2],≤ -0.016 (inactive)
same,scaled lipid accumulation score,[4],≤ 0 (inactive)
same,scaled lipid accumulation score,[3],0.749 (inactive)
same,scaled lipid accumulation score,library stock concentration: 14.2 mM,0.452 (inactive)
COc1cc2ncnc(Nc3cccc(Cl)c3)c2cc1OC [AG-1478 (Tyrphostin AG-1478)] [listing 1 of 2 here],scaled lipid accumulation score,[4],≤ 0 (inactive)
COc1cc2ncnc(Nc3ccc(Oc4ccccc4)cc3)c2cc1OC,scaled lipid accumulation score,[3],0.029 (inactive)
COc1cc2ncnc(Nc3cccc(Cl)c3)c2cc1OC [AG-1478 (Tyrphostin AG-1478)] [listing 2 of 2 here],scaled lipid accumulation score,[3],1.07 (active)
COc1cc2ncnc(Nc3ccc(Oc4ccccc4)cc3)c2cc1OC [Src Kinase Inhibitor I],scaled lipid accumulation score,[4],≤ 0 (inactive)
CCCCCCCCCCCCCCCCOC[C@H](COP(=O)([O-])OCC[N+](C)(C)C)SC(C)=O [2-thio-PAF],scaled lipid accumulation score,[5],≤ 0 (inactive)
CN1C(=O)C(c2c[nH]c3ccccc23)=C(c2c[nH]c3ccccc23)C1=O [Bisindolylmaleimide V],scaled lipid accumulation score,[5],≤ 0 (inactive)
same,scaled lipid accumulation score,[4],≤ 0 (inactive)
C[C@H]1[C@H](C)CC[C@]2(C(=O)O[C@@H]3O[C@H](CO[C@@H]4O[C@H](CO)[C@@H](O[C@@H]5O[C@H](C)[C@H](O)[C@@H](O)[C@H]5O)[C@H](O)[C@H]4O)[C@@H](O)[C@H](O)[C@H]3O)CC[C@]3(C)C(=CC[C@@H]4[C@@]5(C)C[C@@H](O)[C@H](O)[C@@](C)(CO)[C@@H]5CC[C@]43C)[C@H]12 [Asiaticoside],scaled lipid accumulation score,,≤ 0 (inactive)
Cn1c(Nc2ccc(C(F)(F)F)cc2)nc2cc(Oc3ccnc(-c4ncc(C(F)(F)F)[nH]4)c3)ccc21,scaled lipid accumulation score,[7],≤ -0.001 (inactive)
same,scaled lipid accumulation score,[1],≤ -0.003 (inactive)
same,scaled lipid accumulation score,[2],0.037 (inactive)
same,scaled lipid accumulation score,[4],0.031 (inactive)
same,scaled lipid accumulation score,[3],0.077 (inactive) and 0.031 (inactive)
O=C1Cc2c([nH]c3ccc(Br)cc23)-c2ncccc2N1 [1-Azakenpaullone],scaled lipid accumulation score,[4],0.405 (inactive)
same,scaled lipid accumulation score,[3],0.808 (inactive)
CCCCCCCCCCCCCCCCOCC(COP(=O)([O-])OCC[N+](C)(C)C)OC (stereo not given) [1-Hexadecyl-2-methylglycero-3 PC],scaled lipid accumulation score,[5],0.043 (inactive)
COc1cc(C[C@@H](CO)[C@H](CO)Cc2ccc(O)c(OC)c2)ccc1O,scaled lipid accumulation score,[3],0.022 (inactive)
NC[C@@H]1O[C@H](C23CC4CC(CC(C4)C2)C3)Cc2c1ccc(O)c2O,scaled lipid accumulation score,[3],0.438 (inactive)
NC[C@@H]1O[C@H](c2ccccc2)Cc2c1ccc(O)c2O,scaled lipid accumulation score,[3],≤ 0 (inactive)
NC[C@H]1c(c2C[C@@H]([C@]3(C4)CC(CC45)CC(C5)C3)O1)ccc(O)c2O.Cl,scaled lipid accumulation score,[3],1.19 (active)
COc1ccc(C2CC(=O)c3c(O)cc(OC4OC(COC5OC(C)C(O)C(O)C5O)C(O)C(O)C4O)cc3O2)cc1OC (stereo not given) [Methyl-Hesperidin],scaled lipid accumulation score,[4],≤ 0 (inactive)
same,scaled lipid accumulation score,[3],≤ 0 (inactive)
CCCCC/C=C\C/C=C\C/C=C\C/C=C\CCCC(=O)OC(COCCCCCCCCCCCCCCCC)COP(=O)([O-])OCC[N+](C)(C)C (stereo not given) [Arachidonoyl PAF C-16],scaled lipid accumulation score,[5],≤ 0 (inactive)
"Cl.O[Si](CCCN1CCCCC1)(c1ccc(F)cc1)C1CCCCC1 (stereo not given) [Hexahydro-sila-difenidol hydrochloride, p-fluoro analog]",scaled lipid accumulation score,[3],0.956 (active)
O=C(c1ccc(F)cc1)C1CCN(CCCCc2ccccc2)CC1 [4-(4-Fluorobenzoyl)-1-(4-phenylbutyl)-piperidine oxalate],scaled lipid accumulation score,[3],0.378 (inactive)
CC1CCN(CCCC(=O)c2ccc(F)cc2)CC1 [Metylperon],scaled lipid accumulation score,[3],≤ 0 (inactive)
CC1CCN(CCCC(=O)c2ccc(F)cc2)CC1 [Melperone hydrochloride],scaled lipid accumulation score,[3],0.058 (inactive)
CC1CCN(CCCC(=O)c2ccc(F)cc2)CC1,scaled lipid accumulation score,[3],≤ 0 (inactive)
C[C@H]1[C@H](C)CC[C@]2(C(=O)O)CC[C@]3(C)C(=CC[C@@H]4[C@@]5(C)CC[C@H](O)C(C)(C)[C@@H]5CC[C@]43C)[C@H]12 [Ursolic Acid],scaled lipid accumulation score,[4],0.013 (inactive)
same,scaled lipid accumulation score,[3],≤ 0 (inactive)
C[C@H]1[C@H](C)CC[C@]2(C(=O)O)CC[C@]3(C)C(=CC[C@@H]4[C@@]5(C)CC[C@H](O)C(C)(C)[C@@H]5CC[C@]43C)[C@H]12 [Ursolic acid],scaled lipid accumulation score,,0.053 (inactive)

# Reference: the supplement of paper PMC9135407
